Sampled rows, rich in hits. Any-hit rate of the full collection: about 19%.
IL-1B inflam inh: blocks inflammasome-driven IL-1 beta release | activity change, % at 57.5 µM | hit rate 4.7% among 360,000 | THP-1 LPS/ATP IL-1B secretion, AlphaLISA, 16 h; active compounds read low; in the data active means activity change below about -50%; inconclusive means mostly about -30% to -49%
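THP-1 cells pretreated 1 hr with compounds (up to 57.5 uM final), then stimulated with LPS (250 ng/mL final) plus ATP (1.25 mM final); secreted IL-1B measured by AlphaLISA after 16 hr, decreased signal indicating inhibition.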
HT1080-NT tox: kills 2HG-producing HT-1080-NT fibrosarcoma cells. HT-1080-NT fibrosarcoma viability, CellTiter-Glo ATP luminescence, 48 h. Potency, µM (highest dose often 46.1 µM), for inactives: top-dose activity, negative = less viability, hits mostly cytotoxic. hit rate 1.6% among 360,000. AID 686970;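 further: NT is the 2HG producing partner of a matched IDH1 knockdown line; potency means the concentration at half of the fitted maximal effect; 0% = DMSO-treated cells and -100% = media-only wells without cells; nearly all actives have a fitted effect of over 55% in size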
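HT-1080-NT fibrosarcoma cells (2HG-overproducing), 750 cells/well in RPMI with 5% FBS, dosed after 2 h and incubated 48 h at 37C. CellTiter-Glo luminescence normalized to DMSO and no-cell wells; concentration-response curves fitted and classed.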
DT40 TDP1 no CPT: qHTS for Inhibitors of human tyrosyl-DNA phosphodiesterase 1 (TDP1): qHTS in cells in absence of CPT; hit rate 15% among 420,000; DT40 Tdp1-/- hTDP1 cells, no CPT, ATP luminescence, 48 h; AID 686978, 2013; Potency, µM (highest dose often 46.2 µM), for the others: at the highest dose activity change, negative = growth inhibition, usual class: inhibitors; further: potency means the concentration at half of the fitted maximal effect; nearly all actives have a fitted effect of over 55% in size
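Luminescent ATP content (CellTiter-Glo) served as the growth readout. Knockout chicken DT40 cells expressing human TDP1 were exposed to compounds without camptothecin for a minimum 48 hr at 37 °C.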
HT1080 IDH1KD tx: HT-1080 IDH1 knockdown cell toxicity (counter line). hit rate 2% among 360,000. HT-1080 IDH1 knockdown viability, ATP luminescence, 48 h. Potency, µM (highest dose often 46.1 µM), inactives show at the highest dose activity, negative = toxicity, most hits filed as cytotoxic. AID 686971;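 further: potency means the concentration at half of the fitted maximal effect; 0% = DMSO wells and -100% = cell-free medium wells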
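% activity derives from luminescence (CellTiter-Glo), normalised to DMSO and no-cell wells. HT-1080-IDH1KD cells, 750/well, had 48 h compound exposure at 37 °C.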
TDP1 cell CPT: growth inhibition of DT40 Tdp1-/-;hTDP1 cells with camptothecin (screen for TDP1 inhibitors); hit rate 12% among 420,000; AID 686979; chicken DT40 Tdp1-/-;hTDP1 cells + 20 nM CPT, ATP luminescence, 48 h; Potency, µM (series often up to 46.2 µM), for inactives: at the top dose activity change, negative = growth inhibition, most hits filed as inhibitors; further: potency means the concentration at half of the fitted maximal effect; nearly all actives have a fitted effect of over 55% in size
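Cell growth measured by CellTiter-Glo luminescence after a minimum 48 h, 37 C compound exposure with 20 nM CPT in Tdp1-knockout DT40 cells stably expressing hTDP1, seeded 400/well; qHTS titration format.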
* marks the source's active call; other numbers are inactive results; ? = inconclusive; · = no result shown; [ ] = remark or other dose. Unless noted, the call rests on the fitted dose curve; in most records, active means well fitted curve in the direction sought with a large enough effect; inconclusive means small, poorly fitted or top-dose-only effect, or another doubt; inactive means no such curve, though single readings can be large; an effect the other way counts as inactive or inconclusive. Unless noted, on the % scale 0 is the no-effect control and ±100 the full control effect.

SMILES	IL-1B inflam inh	HT1080-NT tox	DT40 TDP1 no CPT	HT1080 IDH1KD tx	TDP1 cell CPT
CN(Cc1ccccc1)CC1CCCN(CCc2ccccc2F)C1 (stereo not drawn)	-23	-5%	?	-9%	?
C=CCOc1c(Br)cc(/C=N/NC(=O)Cc2ccc(C(F)(F)F)cc2[N+](=O)[O-])cc1OC	29	-19%	13µM*	-7%	12µM*
OC[C@H]1O[C@@H](c2nc(-c3ccccc3Br)no2)[C@H](O)[C@@H]1O	0	10µM*	6.5µM*	15µM*	0.52µM*
Cc1cc2occ(CC(=O)NC3(C)CCS(=O)(=O)C3)c2cc1C (stereo not drawn)	0	15%	-14%	0%	-13%
Cn1c(=O)c(C(=O)NNC(=O)c2ccc(Br)cc2)c(O)c2ccccc21	24	21µM*	18µM*	15µM*	?
Cc1c(C(=O)NN)nc2ccccn12	13	0%	-3%	-6%	-4%
CCOC(=O)C1=C(C)N=C2SC(C(=O)OC)=CC(=O)N2C1c1cccc(OC)c1 (stereo not drawn)	0	-4%	?	-2%	?
Cc1ccc2[nH]c(=O)c(CN(Cc3cccs3)Cc3nnnn3CC3CCCO3)cc2c1 (stereo not drawn)	?	?	18µM*	-5%	?
CC(=O)NC(CCS(C)(=O)=O)C(=O)Nc1cc(Cl)ccc1Cl (stereo not drawn)	12	-2%	1%	3%	-7%
CC(C)C[C@H]1CNC(=O)C(=O)N1C[C@@H]1CCCN1C[C@H](Cc1ccccc1)N1C[C@H](Cc2ccccc2)N(CCc2ccccc2)C(=O)C1=O	?	13%	?	17%	?
CC1CCC(C(=O)NNC(=O)c2cc(-c3ccco3)[nH]n2)CC1 (stereo not drawn)	-4	18%	16µM*	14%	18µM*
CSc1ncc(OCc2ccccc2)c(=O)[nH]1	0	-3%	-1%	1%	1%
S=c1[nH]nc(CN2CCCCC2)n1Cc1ccccc1	12	22%	16µM*	?	15µM*
COc1ccccc1Nc1cc(C(=O)NCc2cccs2)c2ccccc2n1	·	·	?	·	26µM*
CCOc1ccc(NC(=O)c2cnn(-c3ccc(C)c(Cl)c3)c2C2CCNCC2)cc1	·	·	?	·	23µM*
COc1ccc(-c2nc3sc(CCNC(=O)Cc4ccc(F)cc4)c(C)n3n2)cc1	·	·	16µM*	·	16µM*
O=C1N/C(=C/c2ccsc2)C(=O)N1c1ccccc1	-54*	25%	13%	12%	-1%
COc1cccc(CNC(=O)CS(=O)(=O)Cc2nc(-c3ccc(C)cc3)oc2C)c1OC	-15	-1%	-18%	1%	2%
Cc1ccc(Nc2cc(-n3cccn3)ncn2)c(C)c1	?	3%	?	-6%	?
CC1CCC(C(C)C)C(OC(=O)Cn2c(-c3ccc(Cl)cc3)[n+](C)c3ccccc32)C1 (stereo not drawn)	-91*	5.8µM*	2.1µM*	5.8µM*	2.3µM*
O=C(Cc1n[nH]c(=O)c2ccccc12)OCC(=O)c1ccc(F)cc1	9	0%	-6%	8%	-1%
Cc1ccc2c(c1)C=CC(C)(C)S2=O (stereo not drawn)	10	-5%	-4%	1%	-4%
Cc1ccc2oc(-c3ccc(C)c(NC(=O)COc4ccccc4C)c3)nc2c1	·	·	?	·	-14%
Cc1ccc2c(c1)CC[C@H]1CC(=O)CC[C@@]21C	·	·	-23%	·	2%
Cc1ccc(-c2nn3c(C)nnc3s2)cc1NC(=O)c1ccc(Br)o1	14	5%	-21%	5%	?
SMILES	IL-1B inflam inh	HT1080-NT tox	DT40 TDP1 no CPT	HT1080 IDH1KD tx	TDP1 cell CPT
C[C@H]1CC[C@@H]2N(C1)C[C@H]1[C@@H]3C[C@H]4[C@@H](C/C(=N\O)[C@H]5C[C@@H](O)CC[C@@]54C)[C@@H]3CC[C@H]1[C@]2(C)O	·	·	-3%[9.04 µM]	·	10%[9.04 µM]
Cc1ccc(C)c2nc(SCC(=O)N3CCCc4ccccc43)c(C#N)cc12	11	-4%	?	14%	?
CSCCC(NC(=O)c1ccc(Cl)cc1Cl)C(=O)N1CCCCCCC1 (stereo not drawn)	-7	-8%	23µM*	-5%	?
COc1ccccc1CCC(=O)NNC(=O)c1ccc(Br)cc1	-16	-17%	-7%	?	-26%
COc1ccc(OC)c(NC(=O)c2cccc(NC(=O)c3ccccc3)c2)c1	-57*	2%	?	-3%	?
CCOC(=O)C1=CCC(c2ccc(CC)cc2)N(S(=O)(=O)c2ccc(C)cc2)C1 (stereo not drawn)	47	-23%	9.2µM*	?	23µM*
CCOC(=O)c1c(CSc2ccc(CC)cc2)oc2ccc(O)c(CN(C)C)c12	-101*	?	7.3µM*	21µM*	8.2µM*
COC(=O)c1ccc(N2CCN(C)CC2)c(NC(=O)c2cc3ccccc3o2)c1	8	-1%	23µM*	2%	21µM*
CSc1nnc(Cn2c(=O)sc3ccccc32)n1-c1cccc(Cl)c1	-3	-1%[9.24 µM]	?	-4%	?
COc1ccc(Cl)cc1N1C(=O)CN(Cc2cc(OC)c(OC)c(OC)c2)C1=S	-1	-2%	8.2µM*	7%	15µM*
Cc1ccc(OCCN2CCCC2)cc1	18	-2%	1%	-3%	-11%
Cc1cc(C)c(NC(=O)CN(C)C(=O)C2CC(=O)N(c3cccc4ccccc34)C2)c(C)c1 (stereo not drawn)	-12	1%	1%	1%	-23%
COc1ccc(Cl)cc1NC(=O)CN1CCC(NC(=O)C2CC2)CC1	20	-3%	?	-13%	23µM*
Cc1ccc(NC(=O)NC2CCCCCCC2)cc1	?	16%	-5%	3%	-6%
Cc1nc(-c2ccncc2)nc(NCCNc2ncccc2C(F)(F)F)c1Cl	-18	13%	7.3µM*	6%	12µM*
COc1ccc(NC(=O)Cn2c(=O)n(Cc3ccccc3)c(=O)c3sc4ccccc4c32)cc1	·	·	13µM*	·	-22%
CSc1ccc(CCNC(=O)Cn2ncc3c(=O)oc4ccc(C)cc4c32)cc1	·	·	-10%	·	8%
COc1ccccc1-n1c(SCC(=O)NC2CCCC2)nc2cccnc21	1	8%	-15%	6%	-28%
